“And” between values parts separate entries of the source, which are not always exact repeats. Identical values can stand only once. The whole screen tested about 240,000 compounds, of which about 1,300 (0.54%) were called active. Where a call stands in place of a potency, no number is given. Roughly 1% stayed inconclusive and do not appear here. The call rests on the fitted dose curve; in most records, active means well fitted inhibition curve with a large enough effect; inconclusive means small, poorly fitted or top-dose-only effect; inactive means flat fitted curve, though single readings scatter. The full list was thinned out, with actives kept by preference. A structure can be active in one record and inactive in another.
biological target: ATP-dependent DNA helicase Q1 (Homo sapiens) (UniProt P46063); assay: qHTS Assay for Inhibitors of RecQ-Like Dna Helicase 1 (RECQ1); details: RECQ1 DNA unwinding, red fluorescence kinetic read; series mostly up to 57.3 µM; further: nearly all actives have a fitted effect of over 30% in size
Outline: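 50 nM RECQ1T1 preincubated 15 min with compound in Tris pH 8.0 buffer with MgCl2, DTT, Tween-20 and 2.5 ug/ml poly(dI-dC); started with 200 nM TAMRA/BHQ-2 forked duplex and 2 mM ATP. Unwinding read as fluorescence (525/598 nm), two reads 2 h apart.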
Potency means the concentration at half of the fitted maximal effect.

Sequence of ATP-dependent DNA helicase Q1 (Homo sapiens) (P46063 whole entry, looked up): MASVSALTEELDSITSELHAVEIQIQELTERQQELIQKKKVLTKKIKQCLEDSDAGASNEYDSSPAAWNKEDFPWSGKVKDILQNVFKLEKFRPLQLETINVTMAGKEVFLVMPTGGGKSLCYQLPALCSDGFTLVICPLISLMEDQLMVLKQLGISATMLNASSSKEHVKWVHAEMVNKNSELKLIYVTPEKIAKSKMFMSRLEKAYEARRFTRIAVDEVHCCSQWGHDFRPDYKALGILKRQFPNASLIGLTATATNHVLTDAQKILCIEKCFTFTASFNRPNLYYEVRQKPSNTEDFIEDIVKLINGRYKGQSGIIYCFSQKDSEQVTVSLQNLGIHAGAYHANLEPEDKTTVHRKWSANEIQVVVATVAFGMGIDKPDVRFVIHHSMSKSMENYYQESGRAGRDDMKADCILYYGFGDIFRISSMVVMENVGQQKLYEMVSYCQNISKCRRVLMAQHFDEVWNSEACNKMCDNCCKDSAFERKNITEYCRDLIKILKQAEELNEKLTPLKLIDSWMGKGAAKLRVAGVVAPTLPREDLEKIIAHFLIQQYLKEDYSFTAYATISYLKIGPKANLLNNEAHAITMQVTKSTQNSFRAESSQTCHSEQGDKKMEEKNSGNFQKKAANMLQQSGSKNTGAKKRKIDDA

SMILES | Potency
CN(C(=O)COC(=O)c1cc(-c2ccco2)nc2ccccc12)C1CCS(=O)(=O)C1 (configuration not stated) | 14.1 µM (active)
COc1ccc(CN2CCC(=O)c3ccccc3S2(=O)=O)cc1 | inactive
Cc1ccc(S(=O)(=O)N2CCC(=O)N([C@H](COCc3ccccc3)Cc3ccccc3)CC2)cc1 | inactive
CCOc1ccc(NC(=O)CCC(=O)N/N=C/c2ccc([N+](=O)[O-])s2)cc1 | inactive
O=C1CN(Cc2ccccc2)S(=O)(=O)c2ccccc21 | inactive
Cc1ccc(S(=O)(=O)Oc2ccc(/C=N/NC(=O)c3c(Cl)cnn3C)cc2)cc1 | inactive
CC(=O)OCC(NC(=O)C(Cc1ccccc1)NC(=O)OC(C)(C)C)C1OC(n2ccc(=O)[nH]c2=O)C(OC(C)=O)C1OC(C)=O (configuration not stated) | inactive
O=C(NNC(=O)c1cc2c(s1)CCCC2)c1ccccc1 | inactive
CN(C)c1ccc(-n2cccc2/C=C2/SC(=Nc3ccc(F)cc3)NC2=O)cc1 | inactive
O=C(N/N=C/c1sc(N2CCCCC2)nc1-c1cccs1)c1cccnc1 | 10 µM (active)
Nc1nc2c(ncn2[C@@H]2O[C@H](COP(=O)(O)OP(=O)(O)OP(=O)(O)O)[C@@H](O)C2O)c(=O)[nH]1 (some centres not stated) | inactive
COc1ccc(Br)cc1C1C2C=CCC(C)C2C(=O)N1Cc1ccccc1 (configuration not stated) | inactive
CN1[C@H]2CC(OC(=O)[C@@H](CO)c3ccccc3)C[C@H]1[C@H]1O[C@H]12 (some centres not stated) | inactive
Cc1ccc(Nc2c3c(nc4ccccc24)CCC3)cc1 | inactive
Cc1cc(=O)[nH]c(SCC(=O)Nc2ccc(Br)cc2)n1 | inactive
C=CCCN(C(Cc1ccccc1)C(=O)OC)S(=O)(=O)c1cc(Br)ccc1Br (configuration not stated) | inactive
CCC1=NN2C(=N)/C(=C/c3cc(C)n(-c4ccccc4)c3C)C(=O)N=C2S1 | inactive
CN(C)S(=O)(=O)Oc1ccccc1C(=O)Nc1ccccc1Cl | inactive
CCCCCC(O)c1cccc(OCc2ccc3ccccc3n2)c1 (configuration not stated) | inactive and 28.2 µM (active)
c1ccc(CN2CCC(N=C3NN=C(c4ccc5c(c4)OCCO5)CS3)CC2)cc1 | inactive
O=C(c1cc2c(s1)CCC2)N1CCN(c2ccccc2)CC1 | 11.2 µM (active)

SMILES | Potency
O=C(O)c1ccc(/C=N/NC(=S)NCc2ccccc2)cc1 | inactive
Cc1ccc(OCC(=O)Nc2nnc(-c3ccco3)s2)cc1 | inactive
C/C=C\C=C\C(=O)N1CC2(CC(c3cccc(NC(=O)/C(C)=C\C)c3)=NO2)C[C@H]1C(N)=O (some centres not stated) | 20 µM (active)
CCCCCCOC(=O)NCC(O)c1ccccc1 (configuration not stated) | inactive
O=C1C[C@@H](c2ccc3ccccc3c2)N1S(=O)(=O)c1ccccc1[N+](=O)[O-] | inactive
CCC(C)[C@@H](N)C(=O)O (some centres not stated) | inactive
CS(=O)(=O)c1ccc2c(c1)SC1=NC(=O)/C(=C/c3ccco3)C(=N)N12 | 28.2 µM (active)
O=C(Nc1ccc(Cl)cc1)Nc1nnc(/C=C/c2ccccc2)s1 | inactive
Cc1ccc(C)n1C(Cc1ccccc1)C(=O)O (configuration not stated) | 12.6 µM (active)
CCOC(=O)C1=C(C)N=C2c3ccccc3C(=O)C2C1c1ccc(Br)cc1 (configuration not stated) | inactive
COc1cc(C(=O)NCc2nnc(SCC(=O)Nc3nc4ccc(C)cc4s3)o2)cc(OC)c1OC | 39.8 µM (active)
O=[N+]([O-])c1cc(S(=O)(=O)Nc2cccc(Cl)c2)ccc1N=Nc1c(O)[nH]c2ccccc12 | inactive
O=C(NCC1CC1)C1(C(F)(F)F)C/C(=C\CCO)CCCO1 (configuration not stated) | inactive
Cc1ccc(NC(=O)CSc2nc(CSc3ccc(C)cc3)cc(=O)[nH]2)cc1 | inactive
N#C/C(=C\c1ccc(O)c(O)c1)C(N)=O | inactive
CC12CCC(C(=O)N(c3cccc(Cl)c3)C1=O)C2(C)C (configuration not stated) | inactive
COc1ccc(NC(=O)Cn2c(=O)n(Cc3ccco3)c(=O)c3ccccc32)cc1 | inactive
CC(C)c1cnc(NC(=O)Cc2ccccc2)s1 | inactive
C=CCOC(=O)C(=C)C | inactive
COc1ccc(-c2ccc(OC)c(C3C4C=CCC(C)C4C(=O)N3Cc3ccccc3)c2)cc1C (configuration not stated) | inactive
Cc1cc(=O)[nH]c(=S)[nH]1 | inactive

— PubChem BioAssay AID2549 (National Center for Advancing Translational Sciences (NCATS), 2010)
